Bioassay records as filed in PubChem BioAssay.
TAR Tat displ = TAR RNA-Tat peptide displacers, HIV-1, primary screen, biochemical, FRET, FAM/TAMRA-labeled Tat | 100,000 compounds, 0.6% hits | z-score (test concentration not listed) | HIV-1 TAR RNA, Tat peptide displacement FRET; hits give high values | AID 1259389, 2018; active = z-score of 3 or more in at least 2 runs
CDC25B-CDK2 inh = primary biochemical HTRF screen for blockers of M-phase inducer phosphatase 2 binding to CDK2/cyclin A. P30305+P24941. HTRF CDC25B-CDK2/CyclinA binding, anti-His/anti-Flag; hits give high values. z-score (no concentration beside the values). 94,000 compounds, 0.72% hits; in the data active = z-score above about 3.2
Active calls of the source: *. Rows were chosen to be rich in hits. Some 0.9% of all compounds tested hit in one or more screens of this group.

Results for O=C(Nc1ccc2c(c1)OCCO2)C(=S)NCc1ccco1 ?
CDC25B-CDK2 inh: -1.5

Results for CCOC(=O)Cc1cc(=O)n2[nH]c(-c3ccco3)nc2n1 ?
TAR Tat displ: 1.8; CDC25B-CDK2 inh: 13*

What do the screens show for `Cc1nn2c(=O)cc(CSc3ccccc3NC(=O)c3ccco3)nc2s1`?
TAR Tat displ: -0.08

How did CC(C)OCCCNC(=O)c1ccc2c(=O)[nH]c3c(C(=O)NC4CCCC4)sc(=S)n3c2c1 do in these assays?
TAR Tat displ: 2.1

Results for Cc1ccsc1CN1CCc2nc(Nc3ccc4c(c3)OCCO4)ncc2C1 ?
TAR Tat displ: 0.7

What do the screens show for `COc1ccc(C2=Nc3ccc(Cl)cc3NC(c3cccnc3)=N2)cc1`?
TAR Tat displ: 0.41; CDC25B-CDK2 inh: -1.7

Results for O=C(Cn1c(=O)oc2cc(S(=O)(=O)N3CCCCCC3)ccc21)Nc1nccs1 ?
CDC25B-CDK2 inh: -2.1

How did CC(C)CCN1CSC2=C(C#N)C(c3ccc(Cl)cc3)CC(=O)N2C1 (stereo not given) do in these assays?
TAR Tat displ: 0.8; CDC25B-CDK2 inh: 0.66

How did O=C1c2c(O)ccc(O)c2C(=O)c2c(NCCNCCO)ccc(NCCNCCO)c21 do in these assays?
TAR Tat displ: 17*; CDC25B-CDK2 inh: -0.47

Results for CCOc1cc2sc(N3CCC(C(=O)N4CCN(CC)CC4)CC3)nc2cc1Br ?
TAR Tat displ: 0.68; CDC25B-CDK2 inh: -0.49

What do the screens show for `CC(C)C1C(=O)Nc2ccc(S(=O)(=O)NC3CCCCC3)cc21` (stereo not given)?
TAR Tat displ: 0.89

What do the screens show for `COc1ccc(Br)cc1C1CC(=O)N2CN(c3ccc(F)cc3)CSC2=C1C#N` (stereo not given)?
TAR Tat displ: -4; CDC25B-CDK2 inh: 4.4*

Results for CC(C)N(C(=O)Cn1cc(SCC(=O)NC2CCCC2)c2ccccc21)C(C)C ?
TAR Tat displ: -0.2

Results for O=C(O)c1cccc(-c2nc3ccccc3[nH]2)c1 ?
CDC25B-CDK2 inh: -2.1

Results for CC1CCc2c(C(=O)NCCCN3C(C)CCCC3C)csc2C1 (stereo not given) ?
TAR Tat displ: 1.2; CDC25B-CDK2 inh: -1.5

Results for O=c1cc(CSc2nc3ccccc3[nH]2)nc2sc(-c3ccco3)nn12 ?
TAR Tat displ: 15*; CDC25B-CDK2 inh: -0.16

Results for COc1cc(C2CC(=O)N3CN(Cc4ccccc4)CSC3=C2C#N)cc(Br)c1O (stereo not given) ?
TAR Tat displ: 0.52; CDC25B-CDK2 inh: 3.5*

What do the screens show for `CCOC(=O)c1nn(-c2ccc(C)cc2)c(=O)c2c(N)scc12`?
TAR Tat displ: -5.5; CDC25B-CDK2 inh: 18*

Results for COc1ccc(Cl)c(Cn2c(NCCN)nc3c2c(=O)n(C)c(=O)n3C)c1 ?
TAR Tat displ: 3.6*; CDC25B-CDK2 inh: 4.6

How did N#CC1=C2N=C(N)c3ccccc3N2C2=C(C(=O)CCC2)C1c1cccc(Br)c1 (stereo not given) do in these assays?
TAR Tat displ: -5.1; CDC25B-CDK2 inh: 18*

Results for COC(=O)C1=C(N)Oc2ccccc2C1C(C#N)C#N (stereo not given) ?
CDC25B-CDK2 inh: 19*

What do the screens show for `CCn1c(C(=O)N2CCC(C(=O)NCCCN3CCN(C)CC3)CC2)cc2sccc21`?
TAR Tat displ: -0.99; CDC25B-CDK2 inh: -2

Results for CCn1c(COc2ccc(C(C)C)cc2)nnc1SCc1cc(=O)c2cc(OC)ccc2[nH]1 ?
TAR Tat displ: 0.13

Results for O=C1C=CC(=C(c2ccc(O)cc2)c2ccc(O)cc2)C=C1 ?
TAR Tat displ: -0.04

Results for O=C(CN1C(=O)c2cccnc2Oc2ccc(Cl)cc21)NC1CC1 ?
TAR Tat displ: 0.11

How did CCC(C)NC(=O)c1cccn(-c2ccc(NC(C)=O)cc2)c1=O (stereo not given) do in these assays?
TAR Tat displ: 0.79

What do the screens show for `CC1(C(=O)NC2CCCCC2)Cn2c(cc3occc32)C(=O)N1C1CCCCC1` (stereo not given)?
TAR Tat displ: 2.2

How did COC(=O)C1=C(OC(=O)CN2C(=O)CCC2=O)c2ccccc2S(=O)(=O)N1C(C)C do in these assays?
TAR Tat displ: 0.12; CDC25B-CDK2 inh: 6.3*

How did O=C1CC(=O)Nc2cc(S(=O)(=O)Nc3ccc4c(c3)OCO4)ccc2N1 do in these assays?
TAR Tat displ: 18*

What do the screens show for `COc1ccc(-c2[nH]nc3nc(-c4cc(OC)ccc4OC)cc(C(=O)O)c23)cc1`?
TAR Tat displ: 2

What do the screens show for `O=C(NCc1ccc2c(c1)OCO2)c1cc(-c2ccc(Br)cc2)n[nH]1`?
TAR Tat displ: 0.93

How did Cc1c(C(=O)N2CCCCC2)c(S(=O)(=O)N2CCOCC2)c(C)n1C do in these assays?
TAR Tat displ: -0.94

Results for O=C(CN1C(=O)COc2ccc(S(=O)(=O)N3CCCC3)cc21)N1CCC2(CC1)OCCO2 ?
CDC25B-CDK2 inh: -1.6

What do the screens show for `Cc1sc2ncn(CC(=O)N(C)C3CCCCC3)c(=O)c2c1S(=O)(=O)N1CCN(C)CC1`?
TAR Tat displ: -0.17; CDC25B-CDK2 inh: 15*

What do the screens show for `O=C(Nc1cccc(Cl)c1)c1cn(-c2ccccc2)cn1`?
TAR Tat displ: 0.12

How did COc1ccc(-c2noc(C3CCCN(S(=O)(=O)c4ccc(C(C)C)cc4)C3)n2)cc1OC (stereo not given) do in these assays?
TAR Tat displ: 0.89

How did CC1CCCCC1NC(=O)C1(C)Cn2c(cc3occc32)C(=O)N1C1CCCCC1 (stereo not given) do in these assays?
TAR Tat displ: 3

How did COc1cccc2c1Oc1nc(-c3cc(Br)ccc3O)[nH]c(=O)c1C2 do in these assays?
TAR Tat displ: 18*; CDC25B-CDK2 inh: -0.82

What do the screens show for `Nc1cccnc1Nc1ccccc1`?
TAR Tat displ: -4.8; CDC25B-CDK2 inh: 3.3

What do the screens show for `N#CC1=C2SCN(C3CCCCC3)CN2C(=O)CC1c1ccccc1` (stereo not given)?
TAR Tat displ: 2.1; CDC25B-CDK2 inh: -1.3

What do the screens show for `CCS(=O)(=O)N1CCN(c2cc(N3CCCCC3)nc(C)n2)CC1`?
TAR Tat displ: -0.22; CDC25B-CDK2 inh: -0.79

Results for CCCN1CCN(c2nc(NCCc3cccs3)c3cnn(C)c3n2)CC1 ?
TAR Tat displ: 1.2

What do the screens show for `CN(C)c1ccc(C(=O)NCCCCCC(=O)NO)cc1`?
TAR Tat displ: 10*

How did CC1=C(c2ccc(C(C)C)cc2)S(=O)(=O)N(CC(=O)NC2CCCCC2)C1=O do in these assays?
TAR Tat displ: 0.95

What do the screens show for `O=C(O)CNc1cc(N2CCC(c3ccccc3)CC2)c2noc3c2c1C(=O)c1ccccc1-3`?
TAR Tat displ: -6; CDC25B-CDK2 inh: 5.1*

How did O=C(NCCCN1CCc2ccccc2C1)Nc1ccc(Br)cc1 do in these assays?
TAR Tat displ: -2; CDC25B-CDK2 inh: 9.2*

Results for CC1CCN(C(=O)CSc2nc(-c3ccco3)nc3cc(=O)[nH]n23)CC1 ?
TAR Tat displ: 9.2*

What do the screens show for `Cc1ccc(N2CSC3=C(C#N)C(c4cccs4)CC(=O)N3C2)cc1C` (stereo not given)?
TAR Tat displ: -1.5; CDC25B-CDK2 inh: 6.2*

Results for Cc1ccccc1CSc1nc2c(c(=O)[nH]1)C(c1ccc(O)c(O)c1)CC(=O)N2 (stereo not given) ?
TAR Tat displ: 25*; CDC25B-CDK2 inh: 2.9

What do the screens show for `COC(=O)CCC(C)[C@H]1CCC2C3C(C[C@H](O)[C@@]21C)[C@@]1(C)CC[C@@H](O)C[C@H]1C[C@H]3O` (stereo not given in full)?
TAR Tat displ: 0.31

Results for CCN1CCN(CCCNC(=O)C2=C(C)C(=O)OC23CCCCC3)CC1 ?
TAR Tat displ: 0.05
